# From PubChem BioAssay
# Compounds with a hit are over-represented: about 3.6% of the library has one in this group of screens.
# Nrf2 block = Nrf2 pathway inhibition; A549 ARE-Fluc reporter, luciferase luminescence, 18-24 h; Potency, µM (highest dose often 46 µM), without a hit: top-dose activity change, negative = inhibition, most hits filed as inhibitors; hit rate 2.1% among 360,000; AID 504444; also: % is scaled to controls: 0 for no effect and ±100 for the full control effect; nearly all actives have a fitted effect of over 60% in size
#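 A549 ARE_Fluc cells, 5000/well, 5% FBS OPTI-MEM; compounds in dose-response, 18-24 h at 37 °C/5% CO2; CellTiter-Fluor viability read (Ex 405/Em 525), then BugLite luciferase luminescence = Nrf2 activity.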
# A549 tox-1 = counter-screen for Nrf2 inhibitors: cytotoxicity in A549 cells; A549 ARE-Fluc cells, CellTiter-Fluor viability, 18-24 h; AID 504648; Potency, µM (titrated, usually from 46 µM), for the others: at the top dose activity change, negative = cytotoxicity, usual class: inhibitors; hit rate 0.16% among 390,000; also: % is scaled to controls: 0 for no effect and ±100 for the full control effect
#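 A549 ARE_Fluc cells in 5% FBS OPTI-MEM were exposed to compounds in concentration-response for 18-24 h at 37 deg C. Viability was read by CellTiter-Fluor fluorescence (Ex 405/Em 525) after 30 min, before the luciferase read.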
# HepG2 tox = HepG2 cytotoxicity, counter-screen for TGF-b inhibitors; HepG2 CAGA-GFP viability, ATP luminescence, 18 h; AID 588856; hit rate 0.76% among 410,000; Potency, µM (titrated, usually from 46.1 µM), inactives show at the top dose activity change, negative = cytotoxicity, actives largely listed as cytotoxic
#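 CellTiter-Glo luminescence gave cytotoxicity after 18 hours at 37 degrees C. The cells were HepG2 CAGA-GFP in 1% FBS DMEM, stimulated with 500 pg/mL TGF-beta after compound addition. %Activity was normalised to no-cell wells (complete cell-killing) and DMSO (no toxicity), and curves were fitted and classified.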
# Nrf2 activator = Nrf2 pathway activation; AREc32 ARE-luciferase reporter (MCF7-derived line), luminescence, 24 h; Potency, µM (doses to about 46.1 µM), without a hit: at the top dose activation, hits mostly activators; hit rate 0.31% among 410,000; also: % of control where 0% means no effect; nearly all actives have a fitted effect of over 65% in size
#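 Nrf2 activation is followed as ARE-luciferase induction in the AREc32 line after one day of compound treatment; luminescence is read with Steady-Glo.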
# TGFb inhibitor = TGF-b pathway inhibition | HepG2 CAGA-GFP TGF-b/SMAD3 reporter, GFP fluorescence, 18 h; TGF-beta stimulated, 500 pg/mL final | Potency, µM (top dose mostly 46.1 µM), inactives show at the top dose activity, negative = inhibition, actives largely listed as inhibitors | hit rate 1.2% among 410,000 | AID 588855; also: % is scaled to controls: 0 for no effect and ±100 for the full control effect; nearly all actives have a fitted effect of over 65% in size
#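 Using HEPG2 CAGA-GFP reporter cells at 1000 cells/well, we pinned test compounds, stimulated with recombinant TGF-beta (500 pg/mL final) and measured total well GFP after 18 h.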
# FLuc counter 3 = counter-screen for Nrf2 inhibitors: firefly luciferase enzyme inhibition. purified firefly luciferase, luminescence inhibition. Potency, µM (titrated, usually from 57.5 µM), for inactives: top-dose activity change, negative = inhibition, hits mostly inhibitors. shares compounds with Nrf2 block. hit rate 4% among 1,400; also: % is scaled to controls: 0 for no effect and ±100 for the full control effect; nearly all actives have a fitted effect of over 65% in size
# Target sequence (P08659 whole entry, looked up): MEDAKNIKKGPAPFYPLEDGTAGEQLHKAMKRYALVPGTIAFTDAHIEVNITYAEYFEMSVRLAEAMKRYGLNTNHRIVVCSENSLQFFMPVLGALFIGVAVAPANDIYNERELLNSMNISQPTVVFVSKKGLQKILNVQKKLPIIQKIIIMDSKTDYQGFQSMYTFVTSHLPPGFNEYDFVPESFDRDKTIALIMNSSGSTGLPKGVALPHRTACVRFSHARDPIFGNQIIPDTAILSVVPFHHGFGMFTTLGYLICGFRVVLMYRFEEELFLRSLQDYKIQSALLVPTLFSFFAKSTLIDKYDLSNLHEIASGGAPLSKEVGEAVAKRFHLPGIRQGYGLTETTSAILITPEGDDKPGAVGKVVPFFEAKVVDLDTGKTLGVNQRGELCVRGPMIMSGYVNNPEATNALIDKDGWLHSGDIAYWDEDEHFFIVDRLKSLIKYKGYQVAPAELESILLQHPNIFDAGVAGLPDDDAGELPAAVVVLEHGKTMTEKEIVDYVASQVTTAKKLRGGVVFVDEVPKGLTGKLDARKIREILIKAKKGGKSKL
# A549 tox-2 = toxic to A549 ARE-Fluc cells in Nrf2 counterscreen; AID 720523; hit rate 2% among 1,400; shares compounds with Nrf2 block; A549 ARE-Fluc cells, cytotoxicity counterscreen; Potency, µM (series often up to 46.1 µM), for inactives: at the highest dose activity change, negative = cytotoxicity, actives largely listed as inhibitors;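 also: cells exposed to compounds for 18 to 24 hours; % is scaled to controls: 0 for no effect and ±100 for the full control effect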
# Nrf2 ARE inh = reduces Nrf2 ARE reporter signal in A549 cells; shares compounds with Nrf2 block; A549 ARE-firefly luciferase reporter, luminescence; Potency, µM (top dose mostly 46.1 µM), for the others: at the top dose activity change, negative = inhibition, actives largely listed as inhibitors; hit rate 74% among 1,400; also: % is scaled to controls: 0 for no effect and ±100 for the full control effect; nearly all actives have a fitted effect of over 65% in size
# Starred values were filed as active, the others as inactive; ? = inconclusive; / = not tested or not shown. Calls follow the shape of the dose curve; as a rule, active = well fitted curve in the direction sought with a large enough effect; inconclusive = small, poorly fitted or top-dose-only effect, or another doubt; inactive = no such curve, though single readings can be large; an effect the other way counts as inactive or inconclusive. Potency is read from the fitted curve at half-maximal effect.
SMILES,Nrf2 block,A549 tox-1,HepG2 tox,Nrf2 activator,TGFb inhibitor,FLuc counter 3,A549 tox-2,Nrf2 ARE inh
O=C(NC(=S)Nc1ccccc1N1CCOCC1)c1ccco1,10%,0%,4%,14%,11%,/,/,/
O=C(Nc1nc(-c2ccc3ccccc3c2)cs1)C1CCN(S(=O)(=O)c2cccs2)CC1,5.2µM*,-10%,0%,0%,?,1%,-1%,?
N#CC1(NC(=O)CN2CCc3ccccc3C2)CCCC1,?,4%,-2%,-1%,11%,/,/,/
CC1CCN(c2c(NCc3ccc(C(=O)N4c5ccccc5CC4C)cc3)c(=O)c2=O)CC1 (centres undefined),9.2µM*,-19%,-27%,3%,-18%,-24%,-21%,2.1µM*
CC1(C)CC2CC(C)(CN2S(=O)(=O)c2ccc(C(=O)Nc3ccc(S(=O)(=O)N4CCOCC4)cc3)cc2)C1 (centres undefined),1.5µM*,?,-1%,1%,-10%,0%,2%,4.1µM*
Cn1c(=O)c2c(nc(NCc3ccccc3)n2C)n(C)c1=O,-11%,4%,-1%,4%,3%,/,/,/
CCCCn1c(SCC(=O)Nc2nnc(C(C)C)s2)nc2c1c(=O)n(C)c(=O)n2C,7.3µM*,?,-32%,-1%,13%,1%,-18%,16µM*
COc1cc(C(=O)N/N=C/c2ccc(OC(=O)c3ccccc3Cl)c(OC)c2)ccc1O,1.5µM*,-2%,-31%,3%,-15%,0.54µM*,2%,0.92µM*
CCCN(CCC)C1=CC(=[N+]2CCCC2)CC(C)(C)C1,2.1µM*,-17%,-32%,2%,?,0%,-10%,4.6µM*
Cc1ccc(C(=O)Nc2cccc(C(F)(F)F)c2)cc1NC(=O)c1c[nH]c2cc(C(F)(F)F)ccc2c1=O,15%,-1%,0%,-1%,7%,/,/,/
COc1ccc(-c2csc(NC(=O)Cc3ccccc3)n2)cc1OC,2.6µM*,-9%,-3%,-1%,8%,-25%,-3%,/
CC(CC(=O)N1CCN(c2cccc(Cl)c2)CC1)S(=O)(=O)c1ccc2c(c1)NC(=O)CO2 (centres undefined),6.5µM*,?,-2%,0%,-3%,-1%,-19%,23µM*
CCc1nnc(NC(=O)C2CCN(c3ncnc4sc(C)c(C)c34)CC2)s1,9%,1%,-1%,0%,11%,/,/,/
O=C(NN=C1C2CC3CC(C2)CC1C3)c1ccncc1,12%,-4%,19%,0%,29%,/,/,/
Cc1ccc(S(=O)(=O)N2CCN(CC(=O)N3CCCC3)CC2)c(C)c1,7%,6%,3%,0%,6%,/,/,/
CCCCCCCCNc1ncnc2ccccc12,5.8µM*,?,-26%,4%,?,-1%,-2%,7.3µM*
CC(C)(C)OC(=O)N1CCC(c2c(C(=O)NCCc3ccccc3)cnn2-c2ccc(F)cc2F)CC1,?,-9%,-12%,0%,?,/,/,/
CC(C)CNc1oc(-c2ccco2)nc1C#N,-17%,9%,-60%,?,-1%,/,/,/
COc1ccc2c(c1)CCc1c(C(=O)Nc3c(C)nn(Cc4ccc(Cl)c(Cl)c4)c3C)noc1-2,4.6µM*,-6%,-1%,-1%,-21%,0%,-9%,9.2µM*
CCOc1ccc2c(c1)C(=NNC(=O)c1ccncc1)c1cc(OCC)ccc1-2,5.8µM*,-18%,-32%,3%,0%,?,?,5.2µM*
COc1ccc(CNc2ncnc3c2[nH]c2ccccc23)cc1,4.6µM*,-19%,-7%,8%,-19%,?,-20%,5.2µM*
C[C@]12C[C@H](O)[C@H]3[C@@H](CCC4=CC(=O)CC[C@@]43C)[C@@H]1CC[C@@H]2C(=O)CO,0.41µM*,-8%,-55%,3%,18%,2%,-5%,1.3µM*
O=C(COC(=O)C12CC3CC(CC(C3)C1)C2)NCC1CCCO1 (centres undefined),15%,1%,-1%,/,1%,/,/,/
O=C(c1ccc(NS(=O)(=O)c2ccc(F)cc2)cc1)N1CCOCC1,-15%,-4%,-2%,0%,0%,/,/,/
O=C1CCC2S/C(=C/Nc3ccc(C(F)(F)F)cc3)C(=O)N12 (centres undefined),1µM*,0%,-2%,-4%,-4%,11µM*,2%,4.1µM*
SMILES,Nrf2 block,A549 tox-1,HepG2 tox,Nrf2 activator,TGFb inhibitor,FLuc counter 3,A549 tox-2,Nrf2 ARE inh
CCCOC(=O)c1c(NC(=O)/C=C/c2cnn(C)c2C)sc(C(=O)OC)c1C,4%,-4%,-3%,0%,-12%,/,/,/
S=C(Nc1ccc2c(c1)OCCO2)Nc1ccc2c(c1)OCO2,8%,-1%,-9%,7%,8%,/,/,/
COc1ccc(-n2c(SC3CCOC3=O)nc3ccccc32)cc1 (centres undefined),/,0%,0%,0%,-21%,/,/,/
OCCCN=c1cc(-c2ccccc2)oc2ccc(Cl)cc12,?,?,-12%,15%,0%,/,/,/
Cc1ccc(C(=O)Oc2ccccc2N2C(=O)C3CCCCC3C2=O)cc1 (centres undefined),1.3µM*,8%,-12%,-2%,2%,-2%,0%,3.3µM*
CN(CC(=O)Nc1ccc(OC(F)(F)F)cc1)C(=O)c1ccc(N2CCCC2=O)cc1,2.9µM*,-6%,-4%,0%,-8%,2%,1%,5.2µM*
Cc1ccc(C(=O)Nc2ccc(Br)c(C(F)(F)F)c2)cc1,1.6µM*,/,-28%,2%,0%,6.7µM*,-25%,/
CCc1ccc(-n2nc3ccc(NC(=O)COc4ccc(OC)cc4)cc3n2)cc1,1.6µM*,-6%,-17%,3%,-10%,-18%,7%,-1%
Cc1cc(C)cc(-n2ccn(CC(=O)Nc3cc(C)ccc3C)c(=O)c2=O)c1,8%,2%,1%,1%,5%,/,/,/
Cc1cccc(NC(=O)CC2c3ccccc3Oc3ccccc32)c1,4%,2%,1%,0%,-3%,/,/,/
O=C(c1ccc(S(=O)(=O)Nc2ccc(F)cc2)cc1)N1CCN(c2ccccn2)CC1,2.9µM*,?,-11%,2%,?,-1%,-5%,15µM*
C=CC(C)(O)CCC=C(C)C (centres undefined),2%,-15%,3%,-1%,10%,/,/,/
COc1cc(OC)c(/C=C/c2cc3c4ccccc4ccc3[n+](C)c2)c(OC)c1,/,/,-20%,/,-4%,6.7µM*,-15%,4.6µM*
